# This is a sample that favours compounds with a hit; in the whole collection about 19% have one here.
# Shiga toxin inh: inhibitors of Shiga toxin in Vero cells; Vero cells, Shiga toxin protein synthesis inhibition reporter; inhibition, % at 38.7 µM; 290,000 compounds, 9.2% hits; in the data active means inhibition mostly above about 28%, no sharp cut-off; inactive means mostly below about 43%; further: 0% is about no effect
# Pf growth 48h: inhibits P. falciparum growth in the first generation, 48 h; P. falciparum luciferase growth in erythrocytes, 48 h; Potency, µM (titrated, usually from 28.7 µM), inactives show top-dose activity change, negative = inhibition, actives largely listed as inhibitors; 310,000 compounds, 5.9% hits; AID 504832; further: potency means the concentration at half of the fitted maximal effect; on the % scale 0 is the no-effect control and ±100 the full control effect
#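 First compound was added to culture medium, then infected red cells at 0.1% parasitemia and 2% hematocrit (final). After incubation at 37 C under 5% CO2, luciferase detection reagent was dispensed and light output recorded.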
# Pf growth 96h: inhibits malaria parasite growth, 96 h. P. falciparum luciferase reporter growth, 96 h. Potency, µM (titrated, usually from 28.7 µM), without a hit: at the top dose activity change, negative = inhibition, most hits filed as inhibitors. 320,000 compounds, 6.9% hits. AID 504834; further: potency means the concentration at half of the fitted maximal effect; on the % scale 0 is the no-effect control and ±100 the full control effect
#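 Compounds incubated with erythrocytes infected by luciferase-expressing P. falciparum (2% hematocrit, 0.05% parasitemia final) for 96 hours, 37 C in 5% CO2. Growth inhibition scored as decreased luciferase luminescence.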
# LASV entry inh: inhibitors of Lassa virus binding or cell entry | Lassa virus pseudotype entry inhibition, cell reporter | Potency, µM (series often up to 37.9 µM), for the others: top-dose activity change, negative = inhibition, actives largely listed as inhibitors | 300,000 compounds, 1.2% hits; calls by dose curve; tested in HEK293 cells; further: potency means the concentration at half of the fitted maximal effect; on the % scale 0 is the no-effect control and ±100 the full control effect; nearly all actives have a fitted effect of over 50% in size
# CHX counter: counter-screen hit for Shiga toxin inhibitors, cycloheximide; cell reporter, cycloheximide protein synthesis inhibition counterscreen; max response, %; 300,000 compounds, 12% hits; AID 2314; in the data active means max response mostly above about 13%, no sharp cut-off; inactive means mostly below about 14%; further: read at 38.3 µM for the half of the compounds with a filed dose; 0% is about no effect
# Marburg entry inh: inhibitors of Marburg virus binding or cell entry | 300,000 compounds, 1.8% hits | AID 540276 | Potency, µM (top dose mostly 37.8 µM), for the others: at the highest dose activity change, negative = inhibition, most hits filed as inhibitors | Marburg virus pseudotyped entry inhibition, cell reporter; calls by dose curve; tested in HEK293 cells; further: potency means the concentration at half of the fitted maximal effect; on the % scale 0 is the no-effect control and ±100 the full control effect
# * hit, by the source's call; i = inactive; ? = inconclusive; . = no result shown; ! = repeats disagree; [ ] = remark or other dose. Unless noted, the call rests on the fitted dose curve; in most records, active means well fitted inhibition curve with a large enough effect; inconclusive means small, poorly fitted or top-dose-only effect, or another doubt; inactive means no such curve, though single readings can be large or run the other way.
SMILES,Shiga toxin inh,Pf growth 48h,Pf growth 96h,LASV entry inh,CHX counter,Marburg entry inh
COc1ccc(-n2nc(C(=O)NCC(=O)Nc3cc(OC)c(OC)c(OC)c3)c3ccccc3c2=O)cc1,1.0,9.28µM*,5.9%,.,-10.1,?
O=S(=O)(/C=C/c1cccc(Br)c1)N1CCOCC1,-3.0,24.4%,34.5%,.,15.0,.
CC1(C)CN=C(N(Cc2ccccc2)C(=O)Nc2ccccc2)S1,76.1*,139.3%,95.9%,4.1%,65.3*,?
O=C(/C=C/c1ccc(OCCCF)cc1)Nc1ccnc(-c2ccncc2)n1,43.8,13.1µM*,13.1µM*,-9.5%,13.9,?
O=C(c1ccc(S(=O)(=O)N2CCCC2)cc1)N1CCN(Cc2ccc3c(c2)OCO3)CC1,-4.5,?,.,-10.9%,-2.2,9.0%
Cc1cc(-n2c(C)cc(C(=O)CN3C(=O)NC4(CCCCC4C)C3=O)c2C)no1 (stereo unspecified),9.4,2.33µM*,-6.1%,-5.3%,-1.3,-19.6%
COc1ccc(-c2nn(-c3ccccc3)cc2/C=C(\CC(=O)O)c2nc3ccccc3s2)cc1OC,23.0,?,?,?,16.7,?
O=C(N/N=C/c1cn(CC(=O)N2CCOCC2)c2ccccc12)c1cccnc1,19.8,24.9%,0.0%,13.6%[46.1 µM],21.5*,?
CCCCN(C)S(=O)(=O)c1cc(Br)cc2c1N(C(=O)C1CC1)CC2,-10.1,4.65µM*,?,?,4.3,1.7%
COc1ccc(S(=O)(=O)CCC(=O)NC2CCCCC2)cc1,-12.7,10.6%,5.3%,10.4%,-3.3,5.4%
CC(O)(C#CCN1CCCCC1)c1ccccc1 (stereo unspecified),11.7,-10.6%,57.3%,-6.6%,-1.3,8.7%
O=C(c1ccc(C(F)(F)F)cc1)N1CCC(c2noc(-c3ccc(S(=O)(=O)N4CCCC4)cc3)n2)CC1,.,.,.,?,.,0.8%[46.1 µM]
O=C(N/N=C/c1cn(Cc2ccccc2)c2ccccc12)c1cccnc1,13.9,?,15.3%,?,7.9,4.47µM*
O=C(O)Cc1ccc(NC(=O)Nc2ccc3c(c2)OCO3)cc1,47.0*,41.2%,120.3%,.,34.8*,.
COc1ccc(NC(=S)Nc2cc(C)ccn2)c(OC)c1,75.0*,119.1%,10.8%,15.7%,28.3*,?
Cc1cc2nc(-c3ccc(OCc4ccccc4)cc3)cc(C(F)(F)F)n2n1,.,.,.,-15.2%[46.1 µM],.,24.5%[46.1 µM]
Cc1nn(Cc2ccc(C(=O)Nc3ccccc3C(F)(F)F)o2)c(C)c1Br,16.7,?,40.2%,?,-1.3,?
O=C(c1cc(-c2ccccc2)n[nH]1)N1CCc2c([nH]c3ccccc23)C1c1ccccn1 (stereo unspecified),24.7,?,8.28µM*,?,-2.6,5.62µM*
CC1(C)OC(=O)NC1=O,.,-5.5%,-11.6%,.,.,.
O=C(Nc1nccs1)C(Br)C(Br)c1ccccc1 (stereo unspecified),68.6*,100.5%,146.4%,?,33.7*,?
O=C(Nc1ccc(Br)cn1)c1ccc(Cl)s1,84.0*,167.6%,252.0%,?,54.0*,?
NC(=O)C1CCN(c2ccc([N+](=O)[O-])cc2Cl)CC1,-12.7,7.0%,-5.4%,-26.5%[46.1 µM],5.7,?
Fc1cccc(Cl)c1/C=C/c1cnc2ccccc2n1,75.5*,.,27.6%,?,48.5*,?
Cn1ccnc1SCC(=O)NCC(=O)Nc1ccc(F)c(F)c1F,.,.,.,3.1%,.,10.2%
O=C(Nc1ccccc1N1CCCC1)c1ccc([N+](=O)[O-])o1,41.4*,9.28µM*,4.15µM*,.,36.1*,.
SMILES,Shiga toxin inh,Pf growth 48h,Pf growth 96h,LASV entry inh,CHX counter,Marburg entry inh
Cc1nc(C)c(C(=O)OCC(=O)NCc2ccccc2Cl)s1,.,.,.,2.9%[46.1 µM],.,?
O=C(Nc1cc2c3c(c1)C1CCCC1CN3CC1CCCC21)c1ccccc1 (stereo unspecified),-19.1,13.1µM*,44.6%,-26.0%,-2.1,-16.1%
CC1(C)Cc2ccccc2C(=NCC(=O)O)N1,-25.4,2.0%,23.4%,6.4%,-6.5,19.5%[14.2 µM]
Cc1csc(NC(=O)c2ccc(Cn3nc(C)c(Br)c3C)o2)n1,-9.8,?,?,11.2µM*,0.9,?
O=C(OCc1cn(-c2ccc(Cl)cc2)nn1)c1ccccc1,18.3,6.3%,63.0%,21.2%,1.5,-7.3%
O=C(Nc1ccc(Cl)c(Cl)c1)OCc1cccnc1,41.9*,-81.8%,?,?,20.1*,-18.3%
COCc1c(C(=O)NCc2ccccc2CN2CCCC2)oc2ccccc12,.,?,9.28µM*,.,.,.
O=C(c1ccc2ccccc2c1)N1CCOCC1,.,-13.7%,18.4%,6.1%,.,?
COc1ccc(C(=O)C(C)[n+]2ccc(-c3nnc4n3CCCCC4)cc2)cc1 (stereo unspecified),-6.6,4.9%,23.4%,13.0%[46.1 µM],5.5,?
O=C(N/N=C/c1ccc[nH]1)c1cccnc1,-4.9,62.9%,173.3%,14.0%,-1.4,7.3%
Cc1ccc(C(=O)NNc2c3ccccc3nc3ccccc23)cc1,85.1*,13.1µM*,-21.6%,-12.6%[46.1 µM],41.4*,?
COc1cc(N=C2C(=O)N3c4c(cccc42)C(C)=CC3(C)C)cc(OC)c1,11.0,?,?,?,-3.1,-36.9%
CS(=O)(=O)N1CCN(c2ccccc2NC(=O)c2ccc(-c3ccc(Cl)cc3Cl)o2)CC1,13.9,11.7µM*,.,?,10.1,?
CC(=O)Nc1ccc(N2C(=O)c3ccc(S(=O)(=O)c4ccc(C(=O)O)cc4)cc3C2=O)cc1,-14.5,11.7µM*,0.2%,?,-2.5,25.6%
Cc1ccc(NC(=O)CN2c3cccc4cccc(c34)S2(=O)=O)cc1S(=O)(=O)N1CCOCC1,-7.5,?,9.28µM*,13.6%,0.8,?
O=c1c2c(-c3cccc([N+](=O)[O-])c3)ccnc2[nH]n1-c1ccccc1,-5.2,13.5%,0.1%,.,-1.1,.
Cc1ccc(C2C(C(=O)O)c3ccccc3C(=O)N2C)o1 (stereo unspecified),-7.7,15.0%,.,11.6%,-0.7,2.4%
CCC(=O)N1CCc2cc(Br)cc(S(=O)(=O)N3CCC(C(=O)NC(C)(C)C)CC3)c21,-2.2,?,34.3%,-28.1%[46.1 µM],-3.7,3.9%[46.1 µM]
COc1ccc(CNc2ccc(-c3ccc(OC)cc3)nn2)cc1,39.9*,0.8%,?,28.5%,18.9*,14.9%
CCc1noc(C)c1C(=O)Nc1ccc(C)c(S(=O)(=O)N2CCCCCC2)c1,.,10.4µM*,?,-28.1%,.,?
Cc1cccc(C)c1Nc1nnc(SCc2cc([N+](=O)[O-])cc3c2OCOC3)s1,-6.3,.,?,-3.2%,5.2,?

# Assay outcomes deposited in PubChem by National Center for Advancing Translational Sciences (NCATS).
